Assay [1] is described as follows: S. cerevisiae growth inhibition in permissive medium (OD615), pilot counter-assay for S. cerevisiae lifespan shortening project, permissive growth control (AID 705). The following applies: OD615, 24 h, at 10 µM, active compounds read high.
The nature of assay [2]: S. cerevisiae growth inhibition in restrictive medium, OD615, pilot screen, restrictive growth control, yeast lifespan reduction project (AID 706;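 active means growth inhibition above a set limit, 3 SD over mean compound inhibition, in both replicates, cut at about 43% in these data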;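 further: modified DeaD lifespan yeast strain shifted to restrictive glucose medium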). The settings on record: OD615, 48 h, at 10 µM, active compounds read high.
Assay [3] in a line: doxorubicin toxicity protection in MRP-1 cells – H69AR cells, CellTiter-Glo, duplicate, MRP-1 activator project, pilot screen (AID 807;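 active means viability increase at or above a cutoff of the median across tested compounds plus 3 SD, cut at about 8.5% in these data, passing the limit was not always enough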;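 further: compound pretreatment 18-22 h then 72 h combined with doxorubicin; 0% = doxorubicin alone and 100% = vehicle without doxorubicin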). The settings on record: H69AR viability with doxorubicin, CellTiter-Glo luminescence; at 10 µM; active compounds read high. (In general: In ATP-based viability assays light output follows the ATP content of the culture.)
Assay [4] in a line: viability of HCT116 without oncogenic beta-catenin – human colon tumor cells, pilot screen (AID 823;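 active means cell viability at or below a set limit in both duplicate runs, the limit being the all-compound median minus 4 SD, cut at about 23% in these data, passing the limit was not always enough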;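 further: 0% = wells killed by 20 µM Hyamine and 100% = untreated DMSO cell wells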). The following applies: HCT116 beta-catenin knockout viability, CellTiter-Glo, 60 h; at 10 µM; active compounds read low.
Assay [5] can be described thus: viability of PTEN-null HCT116 cells – cell-based, HCT116 clonal line, CellTiter-Glo, pilot screen (AID 824;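 active means viability at or below 27.92% in each of two runs, the all-compound median minus 4 SD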;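 further: 0% = 20 µM Hyamine control and 100% = vehicle cell control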). The settings on record: HCT116 PTEN-deleted viability, 60 h, at 10 µM, active compounds read low.
The nature of assay [6]: RAM pathway blockade in budding yeast – dse1pr::URA3 reporter, 5-FOA selection, pilot screen (AID 869;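 active means inhibition over a set limit, the all-compound mean plus 3 SD, in both replicate runs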;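 further: 0% = DMSO wells with no growth and 100% = 10 µM 1-NA-PP1 with full growth; RAM network block rescues cells from 5-FOA so hits raise OD615 growth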). The following applies: S. cerevisiae dse1pr::URA3 5-FOA growth, OD615, 2 d; at 10 µM; active compounds read high; strain carries analog-sensitive mutant Cbk1 kinase.

The source of these data is PubChem BioAssay.

A number with no mark means an inactive call. Results filed as inconclusive are left out. Active and inactive are the calls of the source.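 How the source made its calls, unless noted: active means growth inhibition above 25% in both replicates, a cutoff set 3 SD above the mean; inconclusive means above 25% in only one replicate; inactive means the rest.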

A word on the viability: it is a read-out of living cells in per cent, often relative to untreated cells. A word on the inhibition: it is the change of the read-out against control, counted positive when it falls. Regarding `COC(=O)c1ccc(C)c(NC(=O)CN(c2cc(OC)ccc2OC)S(C)(=O)=O)c1`, the values for the growth inhibition in assay [1] and in assay [2] were -8.06% and -3.94%, respectively. Besides, the viability increase in assay [3] was -3.03%. Further, the results for the viability in assay [4] and in assay [5] were 75.5% and 68.6%, respectively. Moreover, the inhibition in assay [6] was 0.035%.
As to `Cc1c(C(=O)O)nn(-c2ccccc2)c(=O)c1C#N`, the figures for the growth inhibition in assay [1] and in assay [2] were -15.2% and 5.62%, respectively. Besides, the viability increase in assay [3] is 0.49%. Besides, the viability in assay [4] was 98.4%; in assay [5], 102%. Further, the inhibition in assay [6] is 1.46%.
Take `CCOC(=O)C1=C(N)OC2=C(C(=O)CC(C)(C)C2)C1C1CCCCC1` (stereo not drawn): the growth inhibition is -13.2% in assay [1] and -4.08% in assay [2]. Also, the viability increase in assay [3] was -1.22%. Further, the viability in assay [4] was 93.3%; in assay [5], 92.9%. Moreover, the inhibition in assay [6] is 1.4%.
For the compound `O=C(CCS(=O)(=O)c1cccc2nonc12)N1CC(=O)N(CCc2ccccc2)C(=O)C1`, the growth inhibition is -5.67% in assay [1] and -8.59% in assay [2]. Moreover, in assay [3], the viability increase was -3.51%. For the same compound, the viability in assay [4] is 95.4%; in assay [5], 92.3%. Further, the inhibition in assay [6] is -0.47%.
Turning to `Clc1ccc(Cc2nnc(-c3cccs3)o2)cc1`, the growth inhibition is -0.04% in assay [1] and 5.1% in assay [2]. Also, in assay [3], the viability increase is 4.43%. In addition, the viability was 106% in assay [4] and 95.9% in assay [5]. Moreover, in assay [6], the inhibition was 0.935%.
With `O=S1(=O)C=C(SCCN2CCCCC2)c2ccccc21`, the growth inhibition in assay [1] was -4.08%; in assay [2], -20.4%. The viability increase in assay [3] is -7.06%. For the same compound, the viability is 61.6% in assay [4] and 66.9% in assay [5]. In assay [6], the inhibition was 1.29%.
In the case of `O=C(O)CC1C(=O)NCCN1C/C=C/c1ccccc1` (stereo not drawn), the growth inhibition was -17.1% in assay [1] and -16.1% in assay [2]. Moreover, the viability increase in assay [3] is -2.39%. In addition, the viability in assay [4] is 105%; in assay [5], 93.1%. The inhibition in assay [6] was 3.62%.
With `COc1cc(OC)c(NC(=O)CS(=O)(=O)Cc2nc(-c3ccc(C)cc3)oc2C)cc1Cl`, the values for the growth inhibition in assay [1] and in assay [2] were -22.6% and -17%, respectively. Also, the viability increase in assay [3] is -1.21%. Moreover, the viability was 85.5% in assay [4] and 78.1% in assay [5]. Further, the inhibition in assay [6] is 1.96%.
Turning to `CCOC(=O)C1Cn2c(nc3c(c2=O)C2(CCCC2)Cc2ccccc2-3)S1` (stereo not drawn), the growth inhibition in assay [1] was -15.5%; in assay [2] it was -1.87%. In assay [3], the viability increase is -3.9%. The viability in assay [4] is 84.2%; in assay [5], 77.4%. Moreover, in assay [6], the inhibition is 2.23%.
For `COc1ccc2cc(CCNC(=O)c3ccc(Br)o3)c(=O)[nH]c2c1`, the growth inhibition was -10.1% in assay [1] and -17% in assay [2]. Further, in assay [3], the viability increase was -2.65%. Further, the viability in assay [4] is 95.9%; in assay [5], 90.3%. Moreover, the inhibition in assay [6] was 1.84%.
On to `COc1ccc(OCCn2c(NC(=O)c3ccco3)nc3ccccc32)cc1`, for which the figures for the growth inhibition in assay [1] and in assay [2] were 2.63% and 9.83%, respectively. Further, the viability increase in assay [3] is -6.84%. The viability in assay [4] is 56.9%; in assay [5] it was 57.9%. Moreover, the inhibition in assay [6] is 3.36%.
In the case of `CN1CSC2=C(C#N)C(c3cccc(OCc4ccccc4)c3)CC(=O)N2C1` (stereo not drawn), the growth inhibition is -5.43% in assay [1] and 20.4% in assay [2]. Also, the viability increase in assay [3] is -4.67%. Besides, the viability is 85.7% in assay [4] and 88.5% in assay [5]. Moreover, in assay [6], the inhibition was 0.785%.
For the compound `Brc1ccccc1-c1nnc(CSc2nnc3sc4ccccc4n23)o1`, the growth inhibition in assay [1] was 16.1%; in assay [2], 64.8% (active). In assay [3], the viability increase was -3.18%. Further, the viability in assay [4] was 96.1%; in assay [5] it was 91.7%. In addition, in assay [6], the inhibition was 2.15%.
Regarding `CCN1CCN(CC(=O)Nc2ccc(Cl)c(Cl)c2)C(=O)C1=O`, the results for the growth inhibition in assay [1] and in assay [2] were 3.48% and -8.29%, respectively. In addition, in assay [3], the viability increase was -0.65%. In addition, the figures for the viability in assay [4] and in assay [5] were 102% and 97.7%, respectively. The inhibition in assay [6] was 0.63%.
Take `COc1cccc(CSc2nc3sc(C)c(C)c3c(=O)n2Cc2ccco2)c1`: the values for the growth inhibition in assay [1] and in assay [2] were 6.35% and 2.66%, respectively. The viability increase in assay [3] is 0.35%. Further, the results for the viability in assay [4] and in assay [5] were 95.7% and 93%, respectively.
In the case of `COc1cc2c(cc1OC)C(c1ccccc1)N(C(=O)c1ccco1)CC2` (stereo not drawn), the results for the growth inhibition in assay [1] and in assay [2] were -21.2% and -17.6%, respectively. Moreover, the viability increase in assay [3] is -3.16%. For the same compound, the viability in assay [4] is 68.4%; in assay [5] it was 63.5%. In addition, the inhibition in assay [6] was 2.55%.
`COc1ccc(-c2noc(-c3cc(C)cc(C)c3)n2)cc1OC`: the figures for the growth inhibition in assay [1] and in assay [2] were -16.5% and -30.9%, respectively. Also, the viability increase in assay [3] was 4.05%. In addition, the viability was 100% in assay [4] and 96.6% in assay [5].
As for `CCOC(=O)c1ccc(NC(=O)c2cc3ccccc3o2)cc1`, the growth inhibition in assay [1] was -5.56%; in assay [2], -8.95%. Also, in assay [3], the viability increase is 1.54%. Besides, the viability was 86.2% in assay [4] and 86.6% in assay [5]. Moreover, the inhibition in assay [6] was 1%.
As for `Cc1cccc(-c2noc(CN(C(=O)c3c(-c4ccccc4Cl)noc3C)C(C)C)n2)c1`, the growth inhibition in assay [1] was -13.9%; in assay [2] it was -13%. In assay [3], the viability increase was -3.28%. Moreover, the viability in assay [4] is 44.3%; in assay [5], 49.4%. Besides, the inhibition in assay [6] was 0.585%.
In the case of `C(#Cc1ccccc1)CN1CCN(c2ccccn2)CC1`, the growth inhibition in assay [1] was -7.33%; in assay [2] it was -2.65%. Also, in assay [3], the viability increase was -1.2%. Besides, the viability in assay [4] was 98.3%; in assay [5] it was 91.9%.
Turning to `CCOc1ccc(NC(=O)C2CSC(c3ccncc3)=N2)cc1` (stereo not drawn), the results for the growth inhibition in assay [1] and in assay [2] were -3.44% and 29.4%, respectively. Besides, the viability increase in assay [3] is -0.05%. Also, the viability in assay [4] was 98.3%; in assay [5], 103%. Besides, the inhibition in assay [6] is 0.675%.
